{"source": "PubChem BioAssay AID1159580", "about": "(chemical genetic matrix, 2015)", "assay": "chemical genetic growth profiling, strain panel (AID 1159580);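 further: tested at 20 µM; growth read once vehicle control cultures reached saturation at 30 °C; 1 = growth at the plate median or of vehicle wells; lower values mean less growth of the strain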", "conditions": "growth OD", "note": "About 2,000 (36%) of roughly 5,500 compounds were called active. Another 18% or so got no clear call; they are omitted. Some of the results follow. A number with no mark means an inactive call. No stated cut-off is given here; in the data, active means normalized growth mostly below about 0.91 (no sharp cut-off); inconclusive means no clear call, values can overlap the other calls; inactive means mostly above about 0.92."}
{"smiles": "CO[C@@H]1[C@@H](OC(N)=O)[C@@H](O)[C@H](Oc2ccc3c(O)c(NC(=O)c4ccc(O)c(CC=C(C)C)c4)c(=O)oc3c2C)OC1(C)C", "values": [{"measurement": "normalized growth", "setting": "S. cerevisiae deletion strains, locus YJR043C, strain POL32, active compounds read low", "value": 1}, {"measurement": "normalized growth", "setting": "S. cerevisiae deletion strains, locus YJR066W, strain TOR1, active compounds read low", "value": 0.896}, {"measurement": "normalized growth", "setting": "S. cerevisiae deletion strains, locus YJR075W, strain HOC1, active compounds read low", "value": 1.02}, {"measurement": "normalized growth", "setting": "S. cerevisiae deletion strains, locus YKL009W, strain mrt4, active compounds read low", "value": 0.96}, {"measurement": "normalized growth", "setting": "S. cerevisiae deletion strains, locus YKL068W, active compounds read low", "value": "0.925 (active)"}, {"measurement": "normalized growth", "setting": "S. cerevisiae deletion strains, locus YKL085W, strain MDH1 (second series), active compounds read low", "value": 0.949}, {"measurement": "normalized growth", "setting": "S. cerevisiae deletion strains, locus YKL085W, strain MDH1, active compounds read low", "value": 0.949}, {"measurement": "normalized growth", "setting": "S. cerevisiae deletion strains, locus YKL160W, strain elf1, active compounds read low", "value": 1.03}, {"measurement": "normalized growth", "setting": "S. cerevisiae deletion strains, locus YKL190W, strain CNB1, active compounds read low", "value": 0.993}, {"measurement": "normalized growth", "setting": "S. cerevisiae deletion strains, locus YKR001C, strain vps1, active compounds read low", "value": 0.99}, {"measurement": "normalized growth", "setting": "S. cerevisiae deletion strains, locus YKR026C, strain gcn3, active compounds read low", "value": 1.04}, {"measurement": "normalized growth", "setting": "S. cerevisiae deletion strains, locus YKR091W, strain srl3, active compounds read low", "value": 1.03}, {"measurement": "normalized growth", "setting": "S. cerevisiae deletion strains, locus YLL001W, strain dnm1, active compounds read low", "value": 1.04}, {"measurement": "normalized growth", "setting": "S. cerevisiae deletion strains, locus YLL026W, active compounds read low", "value": 1.04}, {"measurement": "normalized growth", "setting": "S. cerevisiae deletion strains, locus YLL041C, strain sdh2, active compounds read low", "value": 1.02}, {"measurement": "normalized growth", "setting": "S. cerevisiae deletion strains, locus YLR027C, strain aat2, active compounds read low", "value": 1.03}, {"measurement": "normalized growth", "setting": "S. cerevisiae deletion strains, locus YLR039C, strain RIC1, active compounds read low", "value": 0.962}, {"measurement": "normalized growth", "setting": "S. cerevisiae deletion strains, locus YLR058C, strain SHM2, active compounds read low", "value": 1.01}, {"measurement": "normalized growth", "setting": "S. cerevisiae deletion strains, locus YLR102C, strain apc9, active compounds read low", "value": 0.993}, {"measurement": "normalized growth", "setting": "S. cerevisiae deletion strains, locus YLR113W, strain HOG1, active compounds read low", "value": "0.793 (active)"}, {"measurement": "normalized growth", "setting": "S. cerevisiae deletion strains, locus YLR221C, strain rsa3, active compounds read low", "value": 1.02}, {"measurement": "normalized growth", "setting": "S. cerevisiae deletion strains, locus YLR258W, strain gsy2, active compounds read low", "value": 1.03}, {"measurement": "normalized growth", "setting": "S. cerevisiae deletion strains, locus YLR262C, strain YPT6 (second series), active compounds read low", "value": 1.02}, {"measurement": "normalized growth", "setting": "S. cerevisiae deletion strains, locus YLR262C, strain YPT6, active compounds read low", "value": 0.968}, {"measurement": "normalized growth", "setting": "S. cerevisiae deletion strains, locus YLR268W, strain sec22, active compounds read low", "value": 0.955}, {"measurement": "normalized growth", "setting": "S. cerevisiae deletion strains, locus YLR320W, strain mms22, active compounds read low", "value": 1.04}, {"measurement": "normalized growth", "setting": "S. cerevisiae deletion strains, locus YLR330W, strain CHS5, active compounds read low", "value": 1.03}, {"measurement": "normalized growth", "setting": "S. cerevisiae deletion strains, locus YLR342W, strain FKS1 (second series), active compounds read low", "value": 1.04}, {"measurement": "normalized growth", "setting": "S. cerevisiae deletion strains, locus YLR342W, strain FKS1, active compounds read low", "value": 1.03}, {"measurement": "normalized growth", "setting": "S. cerevisiae deletion strains, locus YLR357W, strain rsc2, active compounds read low", "value": 1.05}, {"measurement": "normalized growth", "setting": "S. cerevisiae deletion strains, locus YLR370C, strain arc18, active compounds read low", "value": 1.03}, {"measurement": "normalized growth", "setting": "S. cerevisiae deletion strains, locus YLR371W, strain rom2, active compounds read low", "value": 0.979}, {"measurement": "normalized growth", "setting": "S. cerevisiae deletion strains, locus YLR384C, strain iki3, active compounds read low", "value": 1.04}, {"measurement": "normalized growth", "setting": "S. cerevisiae deletion strains, locus YLR418C, strain cdc73, active compounds read low", "value": 1}, {"measurement": "normalized growth", "setting": "S. cerevisiae deletion strains, locus YML016C, strain PPZ1, active compounds read low", "value": 1.02}, {"measurement": "normalized growth", "setting": "S. cerevisiae deletion strains, locus YML032C, strain rad52, active compounds read low", "value": 0.99}, {"measurement": "normalized growth", "setting": "S. cerevisiae deletion strains, locus YML120C, strain ndi1, active compounds read low", "value": 1.02}, {"measurement": "normalized growth", "setting": "S. cerevisiae deletion strains, locus YML124C, strain tub3, active compounds read low", "value": 1}, {"measurement": "normalized growth", "setting": "S. cerevisiae deletion strains, locus YMR058W, strain fet3, active compounds read low", "value": 1.03}, {"measurement": "normalized growth", "setting": "S. cerevisiae deletion strains, locus YMR078C, strain ctf18, active compounds read low", "value": 0.997}, {"measurement": "normalized growth", "setting": "S. cerevisiae deletion strains, locus YMR125W, strain sto1, active compounds read low", "value": 1.02}, {"measurement": "normalized growth", "setting": "S. cerevisiae deletion strains, locus YMR129W, active compounds read low", "value": 1.03}, {"measurement": "normalized growth", "setting": "S. cerevisiae deletion strains, locus YMR205C, strain PFK2, active compounds read low", "value": 1.05}, {"measurement": "normalized growth", "setting": "S. cerevisiae deletion strains, locus YMR223W, strain ubp8, active compounds read low", "value": 1.03}, {"measurement": "normalized growth", "setting": "S. cerevisiae deletion strains, locus YMR231W, strain pep5, active compounds read low", "value": 1.03}, {"measurement": "normalized growth", "setting": "S. cerevisiae deletion strains, locus YMR307W, strain GAS1, active compounds read low", "value": 1.02}, {"measurement": "normalized growth", "setting": "S. cerevisiae deletion strains, locus YNL067W, strain RPL9B, active compounds read low", "value": 0.989}, {"measurement": "normalized growth", "setting": "S. cerevisiae deletion strains, locus YNL071W, strain lat1, active compounds read low", "value": 1.04}, {"measurement": "normalized growth", "setting": "S. cerevisiae deletion strains, locus YNL128W, strain TEP1, active compounds read low", "value": 0.945}, {"measurement": "normalized growth", "setting": "S. cerevisiae deletion strains, locus YNL183C, strain NPR1, active compounds read low", "value": 0.847}, {"measurement": "normalized growth", "setting": "S. cerevisiae deletion strains, locus YNL209W, strain ssb2, active compounds read low", "value": 1.04}, {"measurement": "normalized growth", "setting": "S. cerevisiae deletion strains, locus YNL233W, strain BNI4, active compounds read low", "value": 1.02}, {"measurement": "normalized growth", "setting": "S. cerevisiae deletion strains, locus YNL248C, strain rpa49, active compounds read low", "value": 1.02}, {"measurement": "normalized growth", "setting": "S. cerevisiae deletion strains, locus YNL250W, strain rad50, active compounds read low", "value": 0.956}, {"measurement": "normalized growth", "setting": "S. cerevisiae deletion strains, locus YNL271C, strain bni1, active compounds read low", "value": 0.986}, {"measurement": "normalized growth", "setting": "S. cerevisiae deletion strains, locus YNL298W, strain CLA4, active compounds read low", "value": 0.997}, {"measurement": "normalized growth", "setting": "S. cerevisiae deletion strains, locus YNL307C, strain MCK1, active compounds read low", "value": 0.991}, {"measurement": "normalized growth", "setting": "S. cerevisiae deletion strains, locus YNL322C, strain KRE1 (second series), active compounds read low", "value": 1.01}, {"measurement": "normalized growth", "setting": "S. cerevisiae deletion strains, locus YNR049C, strain mso1, active compounds read low", "value": 1.04}, {"measurement": "normalized growth", "setting": "S. cerevisiae deletion strains, locus YNR052C, strain pop2, active compounds read low", "value": 0.978}, {"measurement": "normalized growth", "setting": "S. cerevisiae deletion strains, locus YOL006C, strain TOP1, active compounds read low", "value": 0.965}, {"measurement": "normalized growth", "setting": "S. cerevisiae deletion strains, locus YOL012C, strain htz1", "value": 1}, {"measurement": "normalized growth", "setting": "S. cerevisiae deletion strains, locus YOL147C, strain pex11, active compounds read low", "value": 1.01}, {"measurement": "normalized growth", "setting": "S. cerevisiae deletion strains, locus YOR001W, strain rrp6, active compounds read low", "value": 0.979}, {"measurement": "normalized growth", "setting": "S. cerevisiae deletion strains, locus YOR061W, strain CKA2, active compounds read low", "value": 1.01}, {"measurement": "normalized growth", "setting": "S. cerevisiae deletion strains, locus YOR069W, strain VPS5, active compounds read low", "value": 1.01}, {"measurement": "normalized growth", "setting": "S. cerevisiae deletion strains, locus YOR070C, strain gyp1, active compounds read low", "value": 1.03}, {"measurement": "normalized growth", "setting": "S. cerevisiae deletion strains, locus YOR080W, strain dia2, active compounds read low", "value": 1.04}, {"measurement": "normalized growth", "setting": "S. cerevisiae deletion strains, locus YOR083W, strain WHI5, active compounds read low", "value": 1.03}, {"measurement": "normalized growth", "setting": "S. cerevisiae deletion strains, locus YOR106W, strain vam3, active compounds read low", "value": 1.02}, {"measurement": "normalized growth", "setting": "S. cerevisiae deletion strains, locus YOR136W, strain idh2, active compounds read low", "value": 1}, {"measurement": "normalized growth", "setting": "S. cerevisiae deletion strains, locus YOR144C, strain elg1, active compounds read low", "value": 1}, {"measurement": "normalized growth", "setting": "S. cerevisiae deletion strains, locus YOR184W, strain ser1, active compounds read low", "value": 0.987}, {"measurement": "normalized growth", "setting": "S. cerevisiae deletion strains, locus YOR231W, strain MKK1, active compounds read low", "value": 0.882}, {"measurement": "normalized growth", "setting": "S. cerevisiae deletion strains, locus YOR265W, strain rbl2, active compounds read low", "value": 1.02}, {"measurement": "normalized growth", "setting": "S. cerevisiae deletion strains, locus YOR270C, strain vph1, active compounds read low", "value": 0.927}, {"measurement": "normalized growth", "setting": "S. cerevisiae deletion strains, locus YOR290C, strain snf2, active compounds read low", "value": 1.05}, {"measurement": "normalized growth", "setting": "S. cerevisiae deletion strains, locus YOR316C, strain cot1, active compounds read low", "value": 0.987}, {"measurement": "normalized growth", "setting": "S. cerevisiae deletion strains, locus YPL051W, strain arl3, active compounds read low", "value": 1.05}, {"measurement": "normalized growth", "setting": "S. cerevisiae deletion strains, locus YPL055C, strain LGE1, active compounds read low", "value": 0.991}, {"measurement": "normalized growth", "setting": "S. cerevisiae deletion strains, locus YPL078C, strain atp4, active compounds read low", "value": 1.02}, {"measurement": "normalized growth", "setting": "S. cerevisiae deletion strains, locus YPL106C, strain sse1, active compounds read low", "value": 1.05}, {"measurement": "normalized growth", "setting": "S. cerevisiae deletion strains, locus YPL240C, strain hsp82, active compounds read low", "value": 1.02}, {"measurement": "normalized growth", "setting": "S. cerevisiae deletion strains, locus YPL256C, strain CLN2, active compounds read low", "value": 0.861}, {"measurement": "normalized growth", "setting": "S. cerevisiae deletion strains, locus YPR119W, strain clb2, active compounds read low", "value": 1.01}, {"measurement": "normalized growth", "setting": "S. cerevisiae deletion strains, locus YPR141C, strain kar3, active compounds read low", "value": 0.962}, {"measurement": "normalized growth", "setting": "S. cerevisiae deletion strains, locus YPR163C, strain tif3, active compounds read low", "value": 0.996}, {"measurement": "normalized growth", "setting": "S. cerevisiae deletion strains, locus YPR167C, strain met16, active compounds read low", "value": 0.999}, {"measurement": "normalized growth", "setting": "S. cerevisiae deletion strains, strain wtn01, active compounds read low", "value": 0.984}, {"measurement": "normalized growth", "setting": "S. cerevisiae strains, strain wild type, active compounds read low", "value": 1.02}]}
